This is an account of results in PubChem BioAssay (NCI).

“And” between values parts separate entries of the source, which are not always exact repeats. Equal entries are not always repeated. The panel holds about 83,000 compounds, 20% with a hit somewhere; the sample as a whole holds those more often.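 Plates (96-well) were seeded with cells, treated with compound at one concentration, and incubated for 48 hours before percent growth was determined.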 Values without a mark were called inactive. The source made the active and inactive calls.

The subject of the first assay is A498 renal. The assay can be described thus: NCI-60 one-dose screen, 48 h (100 = growth as untreated, 0 = no growth, -100 = all killed). As to conditions: 10 µM. The procedure: Growth inhibition of the A498 human tumor cell line is measured as a screen for anti-cancer activity. Cells are grown in 96 well plates and exposed to the test compound for 48 hours. Compounds are tested at a single concentration, which is 10^-5 M for most compounds. The reported endpoint is percent growth (GI% or GIPRCNT), where numbers from 0 - 100% represent growth inhibition, and numbers from -100% - 0 represent cell death. For example, a value of 40 represents 60% growth inhibition. A value of 0 means no net growth occurred over the course of the experiment. A value of -40 indicates 40% of cells at the beginning of the experiment died by the end of the experiment. A value of -100 means all cells are dead at the end of the experiment.
NCI-60 Human Tumor Cell Lines Screen was performed using the standard one-dose NCI protocol, which is described in more detail at https://dtp.cancer.gov/discovery_development/nci-60/default.htm.
Compounds with GIPRCNT values below 10 were considered active. Activity score was based on GIPRCNT using the following formula: […]
Score is 0 for GIPRCNT values of 100 or above, 50 for GIPRCNT values of 0, and 100 for GIPRCNT values of -100.
Take `CS/C(=C\c1ccc(C(=O)c2ccc(C)cc2)n1C)S(C)=O` (stereo not given): the growth is 108%.

The assay is the same for the next values; noted with them: 10 µM unless noted.
On to `COc1cc([C@@H]2c3cc4c(cc3[C@H](O)[C@H]3COC(=O)[C@@H]23)OCO4)cc(OC)c1OC`, for which the growth was -5.77% (active) and -29.6% (active).

`CC(C)(C)C1CCC(=NO)CC1` (stereo not given): the growth was 97.4%. Same read-out and setting: then `S=c1nn[nH]n1C1CCCCC1`, with 87.5%. `Cc1ccc([N+](=O)[O-])cc1Br`: the growth was 88.5%. Regarding `Cn1c(N)c(N=O)c(=O)n(C)c1=O`, the growth is 99% and 78%. Still for that read-out and setting: next, `CS(=O)(=O)OCC1NC(=O)C(COS(C)(=O)=O)NC1=O` (stereo not given): 104% and 154%; `CC(=O)Nc1cscc1NC(C)=O`: 92.9%; `Cc1cccc(Cl)c1N`: 107%. The same measure, in the same setting: then `CC1NC(C)c2ccc3ccccc3c2O1` (stereo not given), with 84.8%; and `CCC(C)(O)CCC(C)(O)CC` (stereo not given), with 114%. Still for that read-out and setting: then `CNc1ccc(O)cc1`, with 90.9% and 68.1%; and `COc1cc(Cl)ccc1C`, with 110%.

Turning to `O=C(O)COc1ccccc1F`, the growth was 102%. For `N=C(N)N1CCc2ccccc2C1`, the growth is 58.3%. With `O=C(O)Cc1cc(=O)[nH]n(-c2ccccc2)c1=O`, the growth is 97.6%. On to `CCc1ccccc1-n1[nH]c(C)c(C=N)c1=O`, for which the growth is 112%. Same read-out and setting: then `N#Cc1c(N)nc2c(c(-c3ccc(Cl)cc3)nn2-c2ccccc2)c1C#N`, with 113% [100 µM]; and `COCCCNC1=C(C#N)C(=O)NC(c2cccs2)S1` (stereo not given), with 133%; and `N#CC(=S)Nc1ccc(Cl)c(Cl)c1`, with -12% (active). On the same count and under the same terms, next, `CN(C)C(=S)N(C)C`: 120%; `CC1=CC(=O)C=CC1=Nc1ccc(N(C)C)cc1`: 92.7% and 121%. The same measure, in the same setting: next, `O=C(O)C1CSCN1` (stereo not given): 113% and 103%; `COc1cc2c(cc1O)C(=O)CCCC2`: 116%. `CC1=CC(=O)c2cccc(NC3=NCCO3)c21`: the growth is 110%.

In the case of `Cc1c(O)nc(N)[nH]c1=O`, the growth was 109%. Same read-out and setting: then `COC(=O)CCOc1ccccc1`, with 83.9%. As for `CCOC(=O)CN1CCC(C(=O)OCC)CC1`, the growth was 91.5%.

In the case of `CCN(CC)C(CC(=O)c1ccccc1)C(=O)c1ccccc1` (stereo not given), the growth was 75.1%. The same measure, in the same setting: then `COc1ccc2oc3c(ccc[n+]3C)c(=O)c2c1`, with 95.7%; and `CCC(C)NC(=O)c1ccccc1C` (stereo not given), with 89.2%. Regarding `CC(C)=NOC(C)C(=O)O` (stereo not given), the growth is 89.2%. `O=C1c2cccnc2-c2ncccc21`: the growth was 103% [100 µM]. As for `C(#CCN1CCOCC1)CCCN1CCOCC1`, the growth was 87.1% and 104%. As to `O=C(O)c1ccc2c3ccc(C(=O)O)c4c(C(=O)O)ccc(c5ccc(C(=O)O)c1c25)c43`, the growth is 108%. In the case of `Cc1cc(O)c(C(C)C)cc1N=O`, the growth is 94.8% and 95.5%. The same measure, in the same setting: next, `Oc1ccc(O)c(-c2ccccc2)c1`: 132%; `COc1cc(NCCCCCNC(C)C)c2ncccc2c1`: 77.2%; `O=c1[nH]nnc2cc(Cl)ccc12`: 106%.

The assay is the same for the next values; noted with them: 100 µM.
Regarding `CS/C(=C\c1ccc(C(=O)c2ccc(C)cc2)n1C)S(C)=O` (stereo not given), the growth was 109%.
